Activity calls are given as the source filed them.

Experiment [1] has as its system Human papillomavirus type 1a protein E7 (residues 44-93). As to the kind of experiment: HPV1a E7 fragment binders on microarrays, primary screen, biochemical, small-molecule microarray, residues 44-93, 635 nm fluorescence (AID 1108).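 Also: E7 fragment applied at 1 µg/mL in TBST for 1 h at 4 C; score combines spot fluorescence with its signal to noise ratio.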 The settings on record: small-molecule microarray binding, fluorescence 635 nm; higher = more signal.
Experiment [2] is described as follows: modulators of HCV replicon luciferase signal, primary screen, HCV replication inhibitor project, Huh7 cells, luciferase reporter (AID 1109).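 Also: huh7 hepatoma cells harbouring a luciferase neomycin HCV replicon reporter; luciferase luminescence as measure of HCV replicon replication; test concentration not given here.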 The settings on record: 48 h, higher = more signal. In general terms: In antiviral work, replicon cells carry a viral genome segment that copies itself.
Experiment [3] concerns the target Left-right determination factor 2 (Homo sapiens) (UniProt O00292). As to the kind of experiment: LEFTY2 binders on small-molecule microarrays, primary screen, biochemical, small-molecule microarray, 635 nm fluorescence scan (AID 1110). The settings on record: LEFTY2 binding, higher = more signal.
For experiment [4], the target named is Calmodulin-1 (Homo sapiens) (UniProt P0DP23). As to the kind of experiment: CALM1 binders on microarrays, EGTA buffer, profiling panel, biochemical, small-molecule microarray, Cy5-labelled CALM1 (AID 1111).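 Also: labelled calmodulin applied in Tris saline Tween buffer holding calcium plus EGTA and DTT.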 The following applies: Cy5-CALM1 binding fluorescence, higher = more signal.
Experiment [5] shares this target. As to the kind of experiment: calcium-bound CALM1 binders on microarrays, profiling panel, artefact control for SMM control-protein annotation, biochemical, small-molecule microarray, Cy5-labelled CALM1, plus calcium (AID 1112).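 Also: score merges spot fluorescence with signal to noise from triplicate slides.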 The following applies: Cy5-CALM1 binding fluorescence, higher = more signal.
Experiment [6] in a line: small-molecule microarray binders of probe aWnt5a, primary screen, biochemical, biotinylated probe, 635/667 nm fluorescence (AID 1113).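 Also: score merges 667 nm fluorescence intensity with signal-to-noise per printed feature.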 The following applies: higher = more signal.
Experiment [7] can be described thus: small-molecule microarray binders of probe aShh, primary screen, biochemical, biotinylated probe, 635/667 nm fluorescence (AID 1114).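 Also: probe is biotin-labelled aShh protein from a stem cell growth factor screen; measures binding of labelled protein to compounds printed on the slide; score merges feature fluorescence at 667 nm with signal-to-noise.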 The following applies: higher = more signal.
Experiment [8] can be described thus: small-molecule microarray binders of probe aNog, primary screen, biochemical, biotinylated probe, 635/667 nm fluorescence (AID 1115).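 Also: probe is biotinylated aNog protein used at 0.15 µg/mL for 1 h at 4 C; z-score combines 667 nm fluorescence of each spot with its signal to noise.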 The following applies: higher = more signal.
For experiment [9], the target named is Torsin-1A-interacting protein 1 (Homo sapiens) (UniProt Q5JTV8). As to the kind of experiment: LAP1 binders from COS7 cell lysate, primary screen, small-molecule microarray, 635/667 nm fluorescence (AID 1116). The following applies: COS7-hLAP1 lysate binding, 635 nm fluorescence, higher = more signal.
Sequence of Torsin-1A-interacting protein 1 (Homo sapiens) (Q5JTV8 whole entry, looked up): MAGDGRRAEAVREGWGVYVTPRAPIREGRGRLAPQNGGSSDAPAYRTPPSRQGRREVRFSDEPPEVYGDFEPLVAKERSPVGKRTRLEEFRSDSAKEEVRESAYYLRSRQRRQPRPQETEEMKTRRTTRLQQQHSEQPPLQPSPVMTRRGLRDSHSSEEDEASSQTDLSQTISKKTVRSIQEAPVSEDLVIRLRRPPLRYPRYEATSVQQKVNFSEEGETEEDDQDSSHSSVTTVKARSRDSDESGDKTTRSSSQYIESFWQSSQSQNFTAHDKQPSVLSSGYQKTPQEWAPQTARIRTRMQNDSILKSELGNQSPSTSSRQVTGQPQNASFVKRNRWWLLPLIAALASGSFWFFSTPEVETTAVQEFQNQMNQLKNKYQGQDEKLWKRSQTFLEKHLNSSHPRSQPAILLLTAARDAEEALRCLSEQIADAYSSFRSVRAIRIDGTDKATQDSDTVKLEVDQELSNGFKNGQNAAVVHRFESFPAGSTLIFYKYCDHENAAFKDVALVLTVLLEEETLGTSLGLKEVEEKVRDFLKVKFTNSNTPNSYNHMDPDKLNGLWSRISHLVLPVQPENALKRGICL
In experiment [10] the target is Alpha-bungarotoxin (Bungarus multicinctus) (UniProt P60615). As to the kind of experiment: alpha-bungarotoxin binders on microarray, profiling panel, artefact control for SMM control protein annotation, biochemical, small-molecule microarray, Alexa647 label, 635/667 nm fluorescence (AID 1117). The following applies: alpha-BTX-A647 binding fluorescence, higher = more signal.
Sequence of Alpha-bungarotoxin (Bungarus multicinctus) (P60615 whole entry, looked up): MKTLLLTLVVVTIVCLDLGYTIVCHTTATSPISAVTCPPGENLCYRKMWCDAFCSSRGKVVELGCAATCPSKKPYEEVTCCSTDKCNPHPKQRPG

Another experiment deals with Albumin (Bos taurus) (UniProt P02769). As to the kind of experiment: bovine serum albumin binders on microarray, profiling panel, artefact control for SMM control protein annotation, biochemical, small-molecule microarray, Alexa647 label, 635/667 nm fluorescence (AID 1118).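 Also: score merges 667 nm emission intensity and signal-to-noise per printed compound spot.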 The settings on record: BSA-A647 binding, fluorescence 635 nm, higher = more signal.
Sequence of Albumin (Bos taurus) (P02769 whole entry, looked up): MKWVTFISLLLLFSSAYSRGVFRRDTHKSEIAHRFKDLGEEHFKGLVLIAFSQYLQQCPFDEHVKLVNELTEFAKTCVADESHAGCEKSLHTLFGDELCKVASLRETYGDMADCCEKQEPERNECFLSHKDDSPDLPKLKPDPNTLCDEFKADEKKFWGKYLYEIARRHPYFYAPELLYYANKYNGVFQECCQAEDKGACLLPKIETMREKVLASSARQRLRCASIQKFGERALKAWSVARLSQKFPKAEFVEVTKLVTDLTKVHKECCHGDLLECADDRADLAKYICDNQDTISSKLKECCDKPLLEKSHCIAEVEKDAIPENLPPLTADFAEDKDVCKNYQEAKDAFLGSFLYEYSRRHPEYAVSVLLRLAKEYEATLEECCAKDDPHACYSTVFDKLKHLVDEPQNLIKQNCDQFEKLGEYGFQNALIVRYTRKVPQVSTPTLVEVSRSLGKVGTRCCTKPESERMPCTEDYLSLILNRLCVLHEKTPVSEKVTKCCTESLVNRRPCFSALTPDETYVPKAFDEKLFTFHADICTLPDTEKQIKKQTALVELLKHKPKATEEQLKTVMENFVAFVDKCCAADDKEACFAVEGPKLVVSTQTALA
Experiment [11] can be described thus: small-molecule microarray binders of probe aXIP, primary screen, biochemical, NeuroSMM set, 635/667 nm fluorescence (AID 1119).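 Also: probe is the protein aXip251-270 applied at 1 µg/mL to compound-printed slides; binding of probe to printed compounds measured as 667 nm fluorescence plus signal to noise.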 The settings on record: higher = more signal, called active from +8 up or from −8 down.
Experiment [12] is described as follows: small-molecule binders of probe aNOTCH3, primary screen, biochemical, small-molecule microarray, 635/667 nm fluorescence (AID 1120).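 Also: probe is a biotin-tagged antibody raised against NOTCH3 rather than NOTCH3 protein; score merges spot fluorescence near 667 nm with spot signal to noise.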 The following applies: higher = more signal.
A short description of experiment [13]: small-molecule binders of probe aNOTCH2, primary screen, biochemical, small-molecule microarray, 635/667 nm fluorescence (AID 1121).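 Also: score merges feature fluorescence read at 667 nm with its signal to noise.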 The following applies: higher = more signal.
Experiment [14] addresses Carbonic anhydrase 2 (Homo sapiens) (UniProt P00918). As to the kind of experiment: CAII small-molecule binders, profiling panel, biochemical, small-molecule microarray, Alexa647-labelled CAII (AID 1122). The settings on record: CAII-A647 binding fluorescence, higher = more signal.
Experiment [15] can be described thus: COS7 lysate on small-molecule microarray, probe aHis, 635 nm (AID 1123).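 Also: z-score combines 667nm fluorescence intensity with signal-to-noise per printed compound spot.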 The following applies: COS7 cell lysate, fluorescence, higher = more signal.
The nature of experiment [16]: compound binding in COS7 lysate, probe aLAP1, primary screen, cell lysate, small-molecule microarray (AID 1124).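 Also: lysate comes from COS7 cells expressing LAP1 and is applied at 0.3 µg/mL; score merges spot fluorescence near 667 nm with signal-to-noise over triplicate slides.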 The following applies: probe aLAP1, fluorescence, higher = more signal.
Another experiment relates to Sam68 (KHDRBS1). As to the kind of experiment: Sam68 small-molecule binders, primary screen, biochemical, small-molecule microarray, 635 nm fluorescence (AID 1125).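 Also: score merges 667 nm channel intensity with signal to noise over triplicate slides.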 The settings on record: small-molecule microarray binding, higher = more signal.
In experiment [17] the test system is Chordin-like protein 2 (CHRDL2). As to the kind of experiment: CHRDL2 small-molecule binders, primary screen, biochemical, small-molecule microarray, 635 nm fluorescence (AID 1126).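 Also: printed compound slides probed with Chrdl2 protein at 4 µg/mL for 1 h at 4 C; score merges 667 nm emission intensity with signal to noise over three replicate slides.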 The settings on record: small-molecule microarray binding, fluorescence 635 nm; higher = more signal.
Experiment [18] concerns the target Concanavalin-A (Canavalia ensiformis) (UniProt P02866). As to the kind of experiment: ConA small-molecule binders, primary screen, artefact control for SMM control protein annotation, biochemical, small-molecule microarray, Alexa647 label, 635 nm (AID 1127).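 Also: z combines 667 nm emission intensity with signal-to-noise across three replicate slides.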 The following applies: ConA-A647 binding fluorescence, higher = more signal.

Sequence of Left-right determination factor 2 (Homo sapiens) (O00292 whole entry, looked up): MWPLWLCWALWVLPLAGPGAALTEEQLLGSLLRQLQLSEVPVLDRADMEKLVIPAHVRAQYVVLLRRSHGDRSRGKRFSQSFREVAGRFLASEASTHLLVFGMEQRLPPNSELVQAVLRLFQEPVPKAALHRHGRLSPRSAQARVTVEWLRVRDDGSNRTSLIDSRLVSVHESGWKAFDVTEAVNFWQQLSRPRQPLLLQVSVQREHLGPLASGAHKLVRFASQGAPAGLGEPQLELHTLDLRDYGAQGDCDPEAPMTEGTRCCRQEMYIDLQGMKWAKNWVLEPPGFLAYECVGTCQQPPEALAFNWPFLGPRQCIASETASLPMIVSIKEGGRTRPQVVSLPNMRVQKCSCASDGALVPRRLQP
Sequence of Concanavalin-A (Canavalia ensiformis) (P02866 whole entry, looked up): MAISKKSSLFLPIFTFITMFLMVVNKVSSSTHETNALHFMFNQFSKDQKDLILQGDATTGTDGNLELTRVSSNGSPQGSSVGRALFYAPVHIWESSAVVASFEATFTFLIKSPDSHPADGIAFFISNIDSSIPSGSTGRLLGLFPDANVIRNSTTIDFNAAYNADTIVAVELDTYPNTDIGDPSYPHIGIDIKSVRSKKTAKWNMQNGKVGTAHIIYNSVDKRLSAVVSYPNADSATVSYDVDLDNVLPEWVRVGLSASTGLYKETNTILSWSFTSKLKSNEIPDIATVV

Take `C=CCOC(=O)[C@H]1[C@@H]2C(=O)O[C@@H](c3ccccc3)[C@@H](c3ccccc3)N2[C@@H](c2ccc(OCCOC(=O)[C@H]3C[C@H]4C(=O)N[C@@H](CCCCN(C)C)C(=O)N4[C@H]3c3ccc(O)cc3)cc2)[C@]12C(=O)Nc1ccccc12`: the composite z-score in [1] is 1.36; in [3], 0.823; in experiment [4], 0.724; in experiment [5], -0.707; in [6], -0.0539; in [7], -0.157. Further, the composite z-score is -0.206 in experiment [8]; 0.876 in [9]; 0.0397 in [10]; -0.144 with Albumin (Bos taurus); 0.272 in experiment [12]; -0.185 in [13]. In addition, the composite z-score in experiment [14] was found to be 0.415; in [15] it was 1.48; in experiment [16] it was 0.0568; in the experiment with Sam68 (KHDRBS1), 1.29; in experiment [17], 1.21; in experiment [18], 1.1. The z-score in [2] was -0.917. In experiment [11], the composite Z-score was -0.168 (inactive).
As for `CCN(CC)c1ccc(N2CC=CC34O[C@@H]5/C=C\CCCOC(=O)C5[C@H]3C(=O)N(CCCCCCO)[C@@H]4C2=O)cc1` (stereo not given in full), the composite z-score was -0.117 in experiment [1]; -1.76 in experiment [3]; -1.18 in [4]; -1.05 in [5]; -0.139 in experiment [6]; 0.147 in [7]. The composite z-score in experiment [8] was -0.0439; in experiment [9] it was 1.26; in experiment [10], -0.855; with Albumin (Bos taurus), 0.248; in [12], -0.194; in [13], -0.145. Further, the composite z-score in experiment [14] is 0.898; in experiment [15] it was 0.846; in [16] it was 0.613; in the experiment with Sam68 (KHDRBS1), -0.32; in [17] it was -2.28; in experiment [18] it was -0.642. This compound also yielded a z-score in experiment [2] of 0.444. Also, the composite Z-score in experiment [11] is 0.703 (inactive).
For `CCOC(=O)C[C@H]1[C@H](OC(=O)Cc2ccc3c(c2)OCO3)[C@@H](NC(=O)c2ccccc2)c2cc(OCCCO)ccc2N1C(=O)c1ccccc1`, the composite z-score in experiment [1] was 0.487; in experiment [3], 0.24; in experiment [4], 0.334; in experiment [5], -0.469; in [6] it was -0.128; in experiment [7], -0.221. The composite z-score in [8] was -0.18; in experiment [9], 0.223; in experiment [10], 0.652; with Albumin (Bos taurus), -0.359; in [12] it was -0.0573; in [13] it was -0.121. Further, the composite z-score in [14] is 0.0488; in [15] it was 0.525; in [16], 0.379; with Sam68 (KHDRBS1), 0.425; in [17], 0.434; in [18] it was 0.374. The compound further showed a z-score in experiment [2] of -0.183. The composite Z-score in experiment [11] is 0.713 (inactive).
Turning to `COc1ccc([Si](C)(C)[C@@H]2[C@@H](CC(=O)N(CCO)Cc3ccccc3)O[C@]3(C(=O)N(Cc4ccc(N5CCOC5=O)cc4)c4ccccc43)[C@H]2C)cc1`, the composite z-score in experiment [1] was 0.542; in experiment [3], 0.491; in experiment [4] it was 0.515; in experiment [5], 0.385; in experiment [6], -0.0337; in [7] it was 0.321. Also, the composite z-score in [8] was 0.264; in experiment [9], 1.02; in [10], 0.989; in the experiment with Albumin (Bos taurus) it was -0.697; in experiment [12], -0.063; in experiment [13], -0.175. Moreover, the composite z-score is 0.469 in experiment [14]; 1.35 in [15]; -0.211 in experiment [16]; 0.951 with Sam68 (KHDRBS1); 0.697 in experiment [17]; 1.08 in experiment [18]. Further, the z-score in [2] is -4.45. The composite Z-score in [11] is 0.516 (inactive).
With `COc1ccc([Si](C)(C)[C@@H]2[C@@H](CCO)O[C@]3(C(=O)N(Cc4cccc(N5C(=O)COc6ccccc65)c4)c4ccccc43)[C@H]2C)cc1`, the composite z-score in [1] was 0.467; in [3], -0.382; in experiment [4], 1.06; in [5], 0.728; in experiment [6], -0.063; in [7], 0.0048. For the same compound, the composite z-score is -0.167 in experiment [8]; -0.028 in experiment [9]; 0.748 in [10]; 0.663 in the experiment with Albumin (Bos taurus); -0.126 in [12]; -0.0576 in experiment [13]. The composite z-score in experiment [14] was 0.163; in experiment [15] it was 1.35; in [16], 0.0386; in the experiment on Sam68 (KHDRBS1), 0.19; in [17], -0.117; in [18], 1.03. In experiment [2], this compound registered a z-score of -4.83. Also, in [11], the composite Z-score is 0.215 (inactive).
